High-throughput results deposited in PubChem BioAssay by several laboratories.
This is a sample that favours compounds with a hit; in the whole collection about 0.81% have one here.
Keap1-Nrf2 PPI: disrupts human Keap1 binding to Nrf2 peptide. Keap1 Kelch-Nrf2 peptide fluorescence polarization, 1536-well. inhibition, % at 9.4 µM. 0.15% of 340,000 active; in the data active = inhibition above about 12%;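 note: human Keap1 Kelch domain with fluorescein labeled Nrf2 9mer peptide probe; 0% = neutral control wells and 100% = peptide positive control; higher means more block of Keap1 binding to Nrf2 peptide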
Target sequence (Q14145 whole entry, looked up, the tested form may be a part): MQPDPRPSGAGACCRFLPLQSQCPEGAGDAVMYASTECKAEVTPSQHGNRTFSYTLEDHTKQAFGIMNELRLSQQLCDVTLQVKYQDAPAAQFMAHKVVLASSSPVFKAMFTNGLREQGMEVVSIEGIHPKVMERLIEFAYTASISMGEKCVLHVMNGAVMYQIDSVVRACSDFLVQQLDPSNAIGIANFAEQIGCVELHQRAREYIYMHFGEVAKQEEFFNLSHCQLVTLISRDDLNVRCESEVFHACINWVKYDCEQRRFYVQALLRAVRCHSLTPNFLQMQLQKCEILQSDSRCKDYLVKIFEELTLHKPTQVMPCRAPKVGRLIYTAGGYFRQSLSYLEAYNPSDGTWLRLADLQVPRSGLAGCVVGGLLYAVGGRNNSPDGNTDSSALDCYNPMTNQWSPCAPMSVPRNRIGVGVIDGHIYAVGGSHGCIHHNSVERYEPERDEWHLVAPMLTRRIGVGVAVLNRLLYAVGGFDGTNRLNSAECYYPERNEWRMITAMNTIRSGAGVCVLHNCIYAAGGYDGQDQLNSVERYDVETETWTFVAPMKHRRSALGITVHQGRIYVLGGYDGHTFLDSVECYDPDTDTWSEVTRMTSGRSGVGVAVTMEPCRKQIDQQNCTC
LANA DNA inh: KSHV C-LANA DNA binding inhibition. MBP-C-LANA/FAM-LBS DNA binding, fluorescence polarization. inhibition, % at 9 µM. 0.078% of 340,000 active. AID 504423;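 active = highest replicate inhibition at or above 60% at 9 µM, even if other replicates fall short; inactive = all replicates below 60% inhibition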;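 note: 0% = neutral control wells and 100% = 4 µM acridine orange control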
RTF Ca sens inh: cardiac RTF calcium desensitization; P19429+P45379; IANBD-labeled cardiac RTF, Ca2+ fluorescence; inhibition, % at 7.15 µM; 0.12% of 340,000 active;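 active = inhibition above the mean inhibition of all tested compounds plus 3 SD, cut at about 17% in these data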;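 note: assay run at fixed EC70 calcium of 1.6 mM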
IDE cell inh: inhibitors of human insulin-degrading enzyme in cells. P14735. HEK cells, FAbetaB cleavage, fluorescence polarization. inhibition, % at 5.59 µM. 0.41% of 320,000 active. AID 434962;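 active = percent inhibition above the average of all tested compounds plus 3 SD, set per screening campaign, cut at about 16% in these data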;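 note: IDE supplied by intact live HEK cells; FP after avidin binding of uncleaved biotin substrate so inhibition keeps polarization high; 0% = DMSO wells and 100% = 60 µM reference IDE inhibitor Ii1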
IDE cell activ: boosts human insulin-degrading enzyme activity in HEK cells | P14735 | FAbeta-B cleavage, fluorescence polarization; 0% vehicle, 100% cell-free pure enzyme wells | activation, % at 5.96 µM | 0.073% of 340,000 active;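 active = activation above the mean of all tested compounds plus 3 SD, set per screening campaign, cut at about 17% in these data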
cardiac RTF act: increases calcium sensitivity of human cardiac regulated thin filaments; P19429+P45379; IANBD-labeled TnC RTF fluorescence at EC20 calcium; 0% EC20 calcium, 100% full calcium; activation, % at 7.2 µM; 0.24% of 340,000 active;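 active = activation above the mean over all tested compounds plus 3 SD, cut at about 30% in these data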;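 note: rise in fluorescence read as greater calcium sensitivity of cardiac thin filaments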
IDE cell inh cf: confirmation of human insulin-degrading enzyme inhibitors in cells; shares compounds with IDE cell inh; HEK cells, FAbetaB cleavage, fluorescence polarization; inhibition, % at 5.59 µM; 51% of 1,200 active;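 active = mean inhibition across triplicate wells above the cutoff set by the earlier primary insulin-degrading enzyme screen, cut at about 16% in these data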;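 note: 0% = DMSO wells and 100% = 60 µM reference IDE inhibitor Ii1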
HEK cytotox: kills HEK cells in IDE inhibitor counter-screen | shares compounds with IDE cell inh | HEK293 cytotoxicity, ATP luminescence | inhibition, % at 5.59 µM | 28% of 1,200 active; in the data active = inhibition above about 22%;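 note: 0% = vehicle wells and 100% = reference cytotoxic drug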
Numbers without * were called inactive; i = inactive; . = no result given.

SMILES | Keap1-Nrf2 PPI | LANA DNA inh | RTF Ca sens inh | IDE cell inh | IDE cell activ | cardiac RTF act | IDE cell inh cf | HEK cytotox
Clc1ccc(-c2nnc3sc(-c4ccc(Br)o4)nn23)c(Cl)c1 | -1 | 2 | -1 | 2 | 3 | 1 | . | .
C/C(CC(=O)NCc1ccccc1Cl)=N/NC(=O)c1ccccn1 | -4 | 2 | -13 | -7 | 3 | -5 | . | .
COc1cc(/C=C/C(=O)OCC(=O)N2CCN(S(=O)(=O)c3ccc(C)cc3C)CC2)cc(Cl)c1OC | 1 | -2 | 6 | . | 1 | -7 | . | .
CC(Oc1ccccc1)C(=O)Nc1nnc(S(=O)(=O)N2CCCCCC2)s1 (stereo not drawn) | 1 | -1 | -9 | 0 | 7 | 0 | . | .
COc1ccc(C(=O)CSc2n[nH]c(=O)n2Cc2ccco2)cc1 | -2 | -1 | -8 | 18* | 3 | 3 | 10 | 12
CCCCC(=O)N1CCN(c2nc3ccc(Br)cc3s2)CC1 | 4 | 0 | -10 | 25* | -22 | 1 | 8 | 42*
CCN1C(=O)[C@H]2[C@@H](c3ccc(C)cc3)N3C(=O)N(c4ccc(C(F)(F)F)cc4)C(=O)[C@@]3(Cc3ccccc3)[C@H]2C1=O | -5 | 2 | -2 | 4 | 2 | 4 | . | .
CC(C)N1CCc2c(sc(NC(=S)NC(=O)c3ccccc3)c2C#N)C1 | -30 | -12 | -23 | 19* | -13 | 7 | 11 | 10
N#Cc1cccc(CN2CCC(=O)N([C@H](CO)Cc3ccccc3)CC2)c1 | 4 | -2 | 2 | 1 | 2 | -5 | . | .
NC(=O)c1ccc(NCCc2ccccc2)c([N+](=O)[O-])c1 | -2 | -3 | 2 | -2 | 7 | 3 | . | .
CCCc1cc(C(=O)N2CCN(c3ccc(C(F)(F)F)cn3)CC2)sc1C | 3 | 0 | -4 | 16* | -29 | 9 | 4 | 16
COc1cc2ncnc(NCc3cccc(F)c3F)c2cc1OC | -1 | -3 | -10 | 18* | -9 | 6 | 1 | 13
CCCC[n+]1c(C)sc2cc(OC)ccc21 | -5 | 0 | -3 | 18* | -2 | 10 | 6 | 5
C=CCN1C(=O)[C@@H]2Cc3c([nH]c4ccccc34)C(c3ccc(O)cc3)N2C1=S (stereo partly drawn) | -42 | -13 | -22 | 25* | -40 | 22 | 15 | 22*
OC(CN1CCN(c2ccc(C(F)(F)F)cn2)CC1)c1ccccc1 (stereo not drawn) | 4 | 1 | 2 | 20* | -11 | 7 | 11 | 20
Cc1cc(C)c2c(=O)n(CC(=O)NCCCN3CCN(c4ccccc4F)CC3)sc2n1 | . | . | . | 39* | . | . | 11 | 115*
Cc1ccc(C(=O)NN2C(=O)/C(=C/c3cccn3C)SC2=S)cc1 | 2 | 0 | -28 | 12 | 3 | 15 | . | .
CNC(=O)c1oc(-c2ccccc2)nc1C | -1 | -1 | -4 | -1 | -1 | 1 | . | .
Cc1c(Cl)ccc2c(C(O)CBr)cc(-c3ccccc3)nc12 (stereo not drawn) | -7 | 1 | 4 | . | 8 | -5 | . | .
O=C(Nc1ccc2nc(-c3cccs3)[nH]c2c1)c1cccs1 | 0 | 1 | -5 | 21* | -4 | 2 | 10 | 22*
Cc1ccc(SC/C(O)=C(\C#N)c2nc3ccccc3s2)cc1 | 1 | 0 | 0 | 7 | 6 | 1 | . | .
CCc1cc(Cn2nc(-c3ccccc3C)cc2C(=O)O)on1 | 1 | 1 | 0 | 1 | 4 | -8 | . | .
CC1(C)c2ccccc2N(CC(N)=O)C12C=Cc1ccccc1O2 (stereo not drawn) | -5 | 1 | 0 | -3 | 2 | -1 | . | .
Nc1c(C(=O)N/N=C/c2ccc(Cl)cc2)cnn1-c1ccccc1 | 1 | 0 | 7 | 18* | -3 | 4 | 2 | 9
CCN1C/C(=C/c2ccc(N3CCOCC3)cc2)C(=O)/C(=C/c2ccc(N3CCOCC3)cc2)C1 | -4 | 1 | -22 | 18* | -24 | 27 | 29* | 94*
SMILES | Keap1-Nrf2 PPI | LANA DNA inh | RTF Ca sens inh | IDE cell inh | IDE cell activ | cardiac RTF act | IDE cell inh cf | HEK cytotox
CCC1(C)Cc2ccccc2-c2[nH][nH]c(=O)c21 (stereo not drawn) | -3 | 0 | -2 | 3 | 8 | 4 | . | .
Cn1c(/C=N/NC(=O)c2ccccc2Br)nc2ccccc21 | -1 | -1 | -5 | 20* | -17 | 0 | 3 | 17
O=C(CSc1n[nH]c(=O)n1Cc1ccco1)Nc1ccccc1 | . | . | . | -1 | . | . | . | .
COc1cc(C2C(C#N)=C(N)Oc3cc(N(C)C)ccc32)cc2c1OCO2 (stereo not drawn) | -2 | 1 | -27 | 19* | -20 | 13 | 15 | 67*
O=C(O)c1ccc2c(c1)C1C=CCC1C(c1ccncc1)N2 (stereo not drawn) | -6 | 3 | -4 | -2 | -3 | 0 | . | .
COc1cc(C(=O)Nc2ccc(NC(=O)c3cccc(Cl)c3)nc2)cc(OC)c1OC | -4 | 1 | 0 | . | -7 | -15 | . | .
CCN1/C(=C\C=C(C(C)=O)C(C)=O)Sc2ccccc21 | -110 | -20 | -94 | 35* | -53 | 78* | 50* | 9
Cc1ccc(/C=C/c2ccc(N(C)C)cc2)[n+](C)c1 | -45 | -22 | -54 | 18* | -10 | 39* | 25* | 91*
COc1cc(/C=C2\SC(=N)N(c3ccc4c(c3)OCO4)C2=O)cc(OC)c1O | -4 | 8 | -11 | 81* | -58 | 5 | 72* | 11
O=C(NN1C(=O)/C(=C/c2ccc(O)c(O)c2)SC1=S)c1ccccc1 | -17 | -9 | 0 | 43* | -43 | 8 | 87* | 17
CCOC(=O)N1CCN(CC(=O)Nc2ccccc2C(=O)Nc2ccccc2)CC1 | 0 | 1 | -3 | -2 | 3 | -5 | . | .
COc1cc(NC(=O)CSc2nnc3c(C)cc4c(C)ccc(C)c4n23)c(C(=O)O)cc1OC | 1 | 2 | -8 | -3 | 1 | 0 | . | .
Cc1cccc(N2CCN(C(=O)c3cccc(N4CCCC4=O)c3)CC2)c1C | -1 | 0 | 9 | 19* | -18 | 3 | 12 | 12
O=C(O)c1ccccc1-c1c2cc(I)c(=O)c(I)c-2oc2c(I)c(O)c(I)cc12 | -339 | -26 | i | 147* | -174 | 501* | 91* | 27*
CN(C)CCP(=O)(c1ccccc1)c1ccccc1 | -4 | 0 | 1 | 0 | 5 | 5 | . | .
Cc1cccc(C(=O)Nc2cccc(-c3ccc4nncn4n3)c2)c1 | -4 | 1 | -12 | 20* | -29 | -4 | 12 | 17
NC(N)=NC(N)=Nc1cccc2ccccc12 | -1 | 1 | -6 | 17* | 8 | -3 | -2 | 13
